# Screening results (PubChem BioAssay)
# TLR9-MyD88 block: inhibitors of human TLR9-MyD88 binding. CHO BLA complementation TLR9-MyD88, CCF4 FRET ratio. 340,000 compounds, 0.21% hits. inhibition, % at 4.98 µM;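 active means inhibition above the mean over all tested compounds plus 3 SD, cut at about 21% in these data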;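 further: 0% = DMSO only wells and 100% = clavulanate BLA inhibitor control wells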
# HSF1 inhib: HSF1 inhibition; 300,000 compounds, 0.77% hits; activity change, negative = inhibition, % at 7.5 µM (by protocol); NIH3T3-HGL HSE-luciferase, MG132-induced, luminescence 8 h; stronger effect = lower value;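 active means more than half of replicate wells show activity change below -50%, luminescence cut by over half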;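 further: luciferase reports HSF-1 transcriptional activity via heat shock element; 0% = median of DMSO wells and -100% = zero luminescence signal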
# HSF1 activator: increases HSF-1 driven luciferase reporter signal | NIH3T3-HGL HSF-1 luciferase reporter, MG132, 8 h; 100% = twice DMSO control signal | activation, % at 9 µM | 300,000 compounds, 1.7% hits | AID 504408;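 active means mean replicate activation of at least 50% with a set share of replicates each reaching 50%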;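 further: 0% = median of the neutral control wells and 100% = twice that signal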
# TLR4-MyD88 BLA: TLR4-MyD88 interaction inhibition in cells; HeLa CL3-4 TLR4/MyD88 BLA complementation, FRET ratio; O00206+Q99836; 200,000 compounds, 0.18% hits; inhibition, % at 8.4 µM; AID 861; in the data active means inhibition above about 25%;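 further: 0% = vehicle and 100% = reference inhibitor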
# NOD2-RIPK2 inh: blocks binding of human NOD2 to RIPK2 | O43353 | 360,000 compounds, 0.38% hits | CHO BLA complementation NOD2-RIPK2, CCF4 ratio | inhibition, % at 4.98 µM; in the data active means inhibition above about 21%;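 further: 0% = vehicle only and 100% = reference blocker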
# An asterisk follows results filed as active; ? = inconclusive; · = no result shown. Hits are enriched below; roughly 2.4% of the tested compounds scored in any of these assays.
SMILES,TLR9-MyD88 block,HSF1 inhib,HSF1 activator,TLR4-MyD88 BLA,NOD2-RIPK2 inh
O=C1/C(=C/c2ccc(O)c(O)c2)Oc2cc(O)ccc21,12.7,·,·,·,12.8
COc1ccc(OC(C)C(=O)NC2CCCCCCC2)cc1 (centres undefined),4.7,-1.8,0.2,·,6.7
COc1cccc(C(=O)c2c[nH]c(C(=O)NCc3ccco3)c2)c1,1.4,-56.2*,-64.2,-2.9,8.1
CCCOc1ccc(-c2c(C(=O)N/N=C/c3ccccc3OCC)nnn2-c2nonc2N)cc1,-5.4,-68.5*,-75.2,·,-5.4
CCCCOc1ccc(N=Cc2ccc[nH]2)cc1,1.1,-68.0*,-73.3,·,4.1
COCCCN1C(=O)c2ccc(C(=O)Nc3ccc(C)cc3C)cc2C1=O,-12.1,-0.9,20.3,·,5.4
O=C(Cn1cnc2cc([N+](=O)[O-])ccc2c1=O)Nc1cccc(S(=O)(=O)N2CCCCC2)c1,3.5,·,·,·,-3.9
Cc1nc2cc(NC(=O)Nc3ccc(Br)cc3)ccc2o1,6.5,18.9,58.3*,6.7,-2.5
O=C(COc1ccc(NC(=O)c2ccccc2)cc1)c1ccccc1,6.3,1.4,12.9,·,-3.1
CCOC(=O)C(=Cc1c[nH]c2ccc(S(=O)(=O)N(C)C)cc12)C(=O)OCC,5.5,103.1,145.6*,·,8.4
O=C(Nc1ccccc1)C1Cc2c(-c3ccc(Cl)cc3)ccnc2O1 (centres undefined),·,·,·,·,-0.7
CN(C(=O)c1cccc(NC(=O)Cc2ccc(NC(=O)C3CCCN(S(=O)(=O)c4cccc([N+](=O)[O-])c4)C3)cc2)c1)C1CCCC1 (centres undefined),1.3,·,·,·,3.9
O=C(NC(=S)Nc1ccccc1C(F)(F)F)c1ccccc1F,3.9,30.7,76.1*,1.3,3.0
Cc1cc(C)c2c(n1)SCC(=O)N2CC(=O)Nc1ccc(Br)c(C)c1,-0.9,-4.6,-4.2,·,-0.4
O=c1cc(NCCc2ccccc2)c2ccccc2o1,0.5,22.7,57.4*,8.7,-0.2
CC12CN(C(=S)Nc3ccccc3)CC(C)(CN(C(=S)Nc3ccccc3)C1)C2=O,-0.8,28.1,73.6*,-15.3,-9.4
Cc1cc(C)c(C#N)c(SCc2ccc([N+](=O)[O-])cc2)n1,-1.1,7.5,52.6*,22.9,3.0
O=C(NCc1ccccc1)C(c1ccc(C(F)(F)F)cc1)n1c(=O)c(-c2ccccc2)nc2ccccc21 (centres undefined),·,·,·,·,2.8
COc1cc(OC)cc(C(=O)Nc2cccnc2)c1,-0.9,6.1,24.2,-1.2,6.4
Cc1nnc(SCC(=O)Nc2nsc(-c3ccc(C(C)(C)C)cc3)n2)s1,-10.2,21.7,50.6*,2.5,2.5
C[C@@H]1CN([C@H](C)CO)C(=O)c2cc(NC(=O)Cc3cn(C)c4ccccc34)ccc2O[C@H]1CN(C)S(=O)(=O)c1ccc(F)cc1,7.4,·,·,·,2.9
N#Cc1ccccc1S(=O)(=O)N1CCN(CC(=O)Nc2ccccc2C(=O)NC2CC2)CC1,-7.6,·,·,·,3.1
C/C(CC(=O)Nc1cccc2c1CCCC2)=N\NC(=O)Cc1ccccc1,-2.7,26.0,29.2,·,7.8
O=C(NCc1nc(-c2ccc(Cl)cc2)no1)c1ccco1,6.0,12.7,55.8*,·,-10.6
Cc1ccc(NC(=O)c2ccc([N+](=O)[O-])o2)cc1S(=O)(=O)N1CCOCC1,·,65.9,74.8*,18.6,-3.8
SMILES,TLR9-MyD88 block,HSF1 inhib,HSF1 activator,TLR4-MyD88 BLA,NOD2-RIPK2 inh
CCc1cc(=O)oc2c(CN3CCN(C)CC3)c(O)ccc12,-5.3,6.7,3.6,·,0.7
O=C(Nc1ccc(N=Nc2ccccc2)cc1)c1ccccc1Cl,-1.2,31.8,72.5*,-11.9,-6.8
O=C(Cc1ccccn1)c1ccc(F)cc1,5.5,2.6,-5.0,·,7.3
Cc1c(Cl)cccc1NC(=O)CCN1C(=O)NC(C)(C)C1=O,-12.1,·,·,·,-1.7
CN(CCC#N)c1ccc(/C=C(\C#N)c2ccccn2)cc1,-1.0,1.4,31.3,-9.8,5.4
N#CC12COC3(CCCCC3C1(C#N)C#N)OC2=N (centres undefined),0.5,-3.6,1.6,·,7.7
N/C(=N\OC(=O)CSc1ccccc1)c1ccccn1,2.9,37.1,?,·,-5.1
CCn1c(=O)cc(SCC(=O)N2CCOCC2)c2ccccc21,-5.2,2.7,11.4,-8.7,0.2
Cc1ccc(CSc2nc3ncccc3[nH]2)cc1,5.2,46.0,76.9*,-8.6,-5.1
Cc1ccc(NC(=O)CN(C)C2CCCCC2)cc1Cl,-7.5,-81.7*,-84.4,·,4.0
O=C(CN1C(=O)NC(c2ccccc2)(c2ccccc2)C1=O)NCc1cccs1,3.4,·,·,·,5.2
O=S(=O)(c1ccc(SCc2cccc(Cl)c2)nc1)N1CCCC1,-2.7,·,·,·,2.1
O=C(N/N=C/C(Br)=C\c1ccccc1)c1cccs1,·,105.2,100.7*,·,3.2
CCC1CCCCN1CCCNC(=O)Cn1c2ccccc2c2nc(=O)cc(C)n21 (centres undefined),-1.6,39.7,63.8*,·,-5.9
CCN(CC)S(=O)(=O)c1cccc(-c2nnc(SCc3nc4ccccc4s3)o2)c1,4.6,39.8,62.2*,-5.5,-2.8
O=C(NCc1ccco1)C1Cc2c(-c3cccc(F)c3)ccnc2O1 (centres undefined),·,·,·,·,8.6
Clc1ccc(-c2nsc(N3CCOCC3)n2)c(Cl)c1,1.0,27.6,62.1*,·,-31.5
Cc1ccsc1/C=N/Nc1nc2ccccc2s1,4.9,36.4,66.1*,-11.2,4.0
CCC(C)NC(=O)CSc1nc2c(sc(=S)n2Cc2ccco2)c(=O)n1-c1ccccc1 (centres undefined),-4.5,-4.7,16.2,-1.9,-0.1
CCOc1ccc(CCNC(=O)CN(C)S(=O)(=O)c2ccc3c(c2)CCC(=O)N3)cc1OCC,-5.2,-54.3*,-65.1,17.4,8.2
CCOC(=O)N1CCN(C(=O)c2ccc(NS(=O)(=O)c3ccc4[nH]c(=O)[nH]c4c3)cc2)CC1,-2.9,-1.5,-0.7,·,-6.8
Cc1ccc(C(=O)/C=C/c2cc(Br)cc(Br)c2O)o1,9.2,72.2,89.3*,·,12.2
CC(=NNC(=S)SCc1ccccc1)c1ccccn1,19.0,95.2*,95.2*,·,1.8
O=C(Nc1ccccc1)N1CCc2ccccc2C1,2.6,16.7,-6.4,-2.9,5.3
CCCCc1c(O)nc(SCC(=O)Nc2ccc(OC)cc2)n(-c2ccc(C)c(C)c2)c1=O,-10.5,·,·,·,-10.7
SMILES,TLR9-MyD88 block,HSF1 inhib,HSF1 activator,TLR4-MyD88 BLA,NOD2-RIPK2 inh
O=C(N=Nc1c(O)[nH]c2ccccc12)c1cccs1,-4.9,24.6,76.4*,-5.0,4.6
Cc1ccc(C(=O)Nc2ccc(CC(=O)O)cc2)o1,-9.0,-7.0,-2.4,2.6,-11.8
Cn1cnc2c(cnn2C)c1=O,-4.7,·,·,·,6.6
COc1cccc(C(=O)NC(c2ccccc2)C2CCCC2)c1 (centres undefined),6.9,31.2,68.9*,2.9,3.0
Cc1cccc(NC(=O)c2nc[nH]c2C(=O)NCCCNC(=O)c2[nH]cnc2C(=O)Nc2cccc(C)c2)c1,0.2,·,·,·,-7.5
ClC(Cl)(Cl)C1=NCc2nnn(Cc3ccccc3)c2N1,·,·,·,·,-15.9
Cc1oc(-c2cc3c(cc2Cl)OCO3)nc1CN1CCCC1c1ccc(F)cc1 (centres undefined),-6.1,-51.6*,-60.5,-0.4,1.0
CC(C)(C)c1ccc(C(=O)NC(=S)NNC(=O)c2cccs2)cc1,2.4,-59.8*,-56.4,3.1,10.7
Cc1cc(C)nc(SCC(=O)NC2=NN=C(c3ccc(Br)cc3)CS2)n1,-2.1,-44.6,-54.6,-10.2,-4.0
